Several values for one entry are separate records, joined by “and”; a condition that tells them apart may be missing. Equal values may be shown once. The whole screen tested about 350,000 compounds, of which about 700 (0.2%) were called active. Calls come from the whole dose curve; as a rule, active = well fitted inhibition curve with a large enough effect; inconclusive = small, poorly fitted or top-dose-only effect; inactive = flat fitted curve, though single readings scatter. Many of the other results were omitted from the sample, so actives are more common in it than they were.
Target: RecQ-like DNA helicase BLM (Homo sapiens) (UniProt P54132)
Sequence (P54132 whole entry, looked up): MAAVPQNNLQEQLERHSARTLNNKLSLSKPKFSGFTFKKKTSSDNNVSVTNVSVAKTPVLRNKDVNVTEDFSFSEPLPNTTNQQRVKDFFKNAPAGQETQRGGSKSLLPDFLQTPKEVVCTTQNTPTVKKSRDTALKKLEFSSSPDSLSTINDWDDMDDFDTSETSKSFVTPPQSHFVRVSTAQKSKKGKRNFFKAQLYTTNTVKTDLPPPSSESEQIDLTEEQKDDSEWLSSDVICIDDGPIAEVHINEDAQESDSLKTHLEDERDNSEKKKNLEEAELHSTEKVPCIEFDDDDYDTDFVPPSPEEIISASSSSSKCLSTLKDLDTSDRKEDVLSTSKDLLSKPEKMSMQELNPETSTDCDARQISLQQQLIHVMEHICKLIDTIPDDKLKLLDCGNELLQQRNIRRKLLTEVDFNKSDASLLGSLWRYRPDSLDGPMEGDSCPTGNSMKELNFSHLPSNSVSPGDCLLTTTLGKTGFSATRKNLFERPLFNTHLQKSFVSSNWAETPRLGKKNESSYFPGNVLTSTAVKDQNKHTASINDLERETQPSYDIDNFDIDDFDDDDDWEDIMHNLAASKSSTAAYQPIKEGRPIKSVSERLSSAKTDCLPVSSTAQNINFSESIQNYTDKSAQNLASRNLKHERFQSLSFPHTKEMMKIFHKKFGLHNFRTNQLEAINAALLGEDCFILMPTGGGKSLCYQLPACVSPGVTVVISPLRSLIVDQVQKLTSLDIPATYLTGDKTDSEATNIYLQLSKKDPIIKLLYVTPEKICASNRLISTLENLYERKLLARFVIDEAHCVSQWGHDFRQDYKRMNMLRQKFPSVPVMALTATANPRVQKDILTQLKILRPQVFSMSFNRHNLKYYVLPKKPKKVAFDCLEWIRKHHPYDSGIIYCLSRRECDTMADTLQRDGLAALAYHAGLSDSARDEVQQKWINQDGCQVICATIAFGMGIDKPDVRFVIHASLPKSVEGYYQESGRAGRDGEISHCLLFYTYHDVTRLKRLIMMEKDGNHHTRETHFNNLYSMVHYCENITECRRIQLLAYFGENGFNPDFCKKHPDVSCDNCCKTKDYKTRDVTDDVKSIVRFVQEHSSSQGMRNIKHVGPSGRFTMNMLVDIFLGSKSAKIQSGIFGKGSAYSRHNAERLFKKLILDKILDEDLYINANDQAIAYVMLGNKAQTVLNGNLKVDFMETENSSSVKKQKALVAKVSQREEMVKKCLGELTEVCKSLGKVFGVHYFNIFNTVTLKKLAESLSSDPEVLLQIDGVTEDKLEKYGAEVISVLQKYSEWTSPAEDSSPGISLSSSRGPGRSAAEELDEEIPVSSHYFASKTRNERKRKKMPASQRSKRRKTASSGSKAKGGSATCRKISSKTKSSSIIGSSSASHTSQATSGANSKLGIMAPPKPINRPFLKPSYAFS
Assay: qHTS Assay for Inhibitors of Bloom's syndrome helicase (BLM); note: nearly all actives have a fitted effect of over 35% in size;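 for Activity change, negative = inhibition: plate controls were vehicle for no effect and no enzyme for full effect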
Settings: recombinant BLM DNA unwinding, fluorescence dequenching; series mostly up to 56.1 µM
Potency is the fitted concentration of half-maximal effect.

Potency, active:
O=C(N/N=C/C=C/c1ccco1)c1cccs1 22.4 µM
Cc1ccc(-c2nn(-c3ccccc3)cc2/C=C2\SC(=S)N(CCCCCC(=O)O)C2=O)o1 28.2 µM
CS(=O)(=O)c1ccc2nc(NC(=O)c3ccc(Cl)nc3)sc2c1 17.8 µM
Cc1c(CC(=O)N2CCN(C(=O)C3COc4ccccc4O3)CC2)c(=O)oc2c(O)c(O)ccc12 (stereo not drawn) 8.91 µM
Clc1ccccc1CSc1nnc(-c2ccco2)c(-c2ccco2)n1 14.1 µM
Oc1ccc(N=Cc2sc3ccccc3c2Cl)cc1 20 µM
COc1ccc(NC(=O)CSc2nc(NS(=O)(=O)c3ccc(C)cc3)cc(=O)[nH]2)cc1 22.4 µM
CN(C(=O)COC(=O)c1cc(-c2ccco2)nc2ccccc12)C1CCS(=O)(=O)C1 (stereo not drawn) 3.16 µM
Cc1ccc(NS(=O)(=O)c2ccc(N/N=C/c3ccccc3OCC(=O)O)c([N+](=O)[O-])c2)c(C)c1 7.08 µM

Potency, inactive:
O=C(N/N=C/c1ccco1)c1csc2c1CCCC2
Clc1ccc(C(Cn2ccnc2)OCc2ccsc2Cl)c(Cl)c1 (stereo not drawn)
Cc1noc(C)c1-c1ccc2ncnc(NCc3ccc4[nH]ccc4c3)c2c1
C/C=C1\C2C=C(C)CC1(N)c1ccc(=O)[nH]c1C2 (stereo not drawn)
O=C(Nc1cccc(F)c1)N1CCC2(CC1)CCN(S(=O)(=O)c1ccccc1)CC2
C#CCCCCCCCCCCCCCCCC(=O)O
Cc1cc2nc(NC(=O)c3ccc(S(=O)(=O)N4CCOCC4)cc3)sc2cc1C
OCCC(O)CO (stereo not drawn)
COC(=O)[C@@]1(Cc2ccc(OC)cc2)[C@H]2c3cc(C(=O)N4CCCC4)n(Cc4ccc(C(F)(F)F)nc4)c3C[C@H]2CN1C(=O)c1ccccc1
COc1cc(NS(=O)(=O)c2ccc3c(c2)OCC(C(=O)N2CCCC2)O3)cc(OC)c1 (stereo not drawn)
CCCn1c(C)nc2c(NCCCCN(CC)CC)nc(C)nc21
CNc1nc(Nc2ccc(C)c(Cl)c2)nc(N)c1[N+](=O)[O-]
O=C(c1cc2ccccc2s1)N1CCN(c2ccccn2)CC1
CN(C)c1cccc(C(=O)Nc2nc3ccc(S(=O)(=O)NC(C)(C)C)cc3s2)c1
O=c1c(CCc2ccccc2)nc2cncnc2n1C1CC1
COC(=O)[C@@H]1CC2=CC(=O)CC[C@]2(C)[C@@]23O[C@@H]2C[C@@]2(C)[C@@H](CC[C@@]24CCC(=O)O4)[C@H]13
CC(=O)OCC(=O)C1CCC2C3CCC4=CC(=O)CC[C@@]4(C)C3CC[C@]12C (stereo partly drawn)
O=C(NC1CC(=O)N(c2ccc(F)cc2)C1)c1ccc(S(=O)(=O)N2CCCC2)cc1 (stereo not drawn)
Cc1ccc(-c2cc(C(F)(F)F)c(C#N)c(SCC(=O)Nc3ccccc3)n2)cc1
N#Cc1cccc(CS(=O)(=O)c2nnnn2-c2cc(C(F)(F)F)cc(C(F)(F)F)c2)c1
O=C(NCc1ccccc1)c1cc(-c2cccc(Cl)c2)on1
O=C(Nc1cccc(C(F)(F)F)c1)c1cc(Br)cc(Br)c1O
CCC(C)[C@@H](N)C(=O)O (stereo partly drawn)
Cc1[nH]c2ccccc2c1C(c1ccccc1)c1cccs1 (stereo not drawn)
COc1ccc(OC)c2sc(N3CCN(C(=O)C4COc5ccccc5O4)CC3)nc12 (stereo not drawn)
COc1ccc(OCCCn2c(C3CC(=O)N(c4ccc(F)cc4)C3)nc3ccccc32)cc1 (stereo not drawn)
O=C1CN(Cc2ccccc2)S(=O)(=O)c2ccccc21
COc1ccccc1CNC(=O)C(=O)NCC(c1cccs1)S(=O)(=O)c1cccs1 (stereo not drawn)
NS(=O)(=O)c1ccc2nc(NC(=O)COc3ccccc3)sc2c1
O=C(c1cc(-c2ccc(Cl)cc2)on1)N1CCN(c2ccccc2)CC1
COc1ccc2c(c1)O[C@@H](c1ccc3c(c1)OCO3)[C@H](OC(=O)NCc1ccco1)C2=O
COc1cccc(-c2cc(=O)c3cc(NC(=O)c4ccc(C)cc4)ccc3[nH]2)c1
CS(=O)(=O)N1CCC2(CC1)CN(Cc1ccccc1)C2
CN=C1S/C(=C\c2ccc(Sc3ccc(Cl)cc3)o2)C(=O)N1C
COC1[C@H](OC(N)=O)C(O)[C@H](Oc2ccc3c(O)c(NC(=O)c4ccc(O)c(CC=C(C)C)c4)c(=O)oc3c2C)OC1(C)C (stereo partly drawn)
COC(=O)c1ccc(C(NC(=O)OCc2ccccc2)/C(C)=C/[C@@H](C)C(=O)NCc2cc(C)on2)cc1 (stereo partly drawn)
COc1ccccc1CNc1cc(-c2ccccc2CN(C)C)ncn1
O=C(N/N=C/c1ccco1)c1ccc(NC(=O)C2CC2)cc1
CCOC(=O)C1=NO[C@@]2(C=C(Br)C(=O)[C@H]3O[C@H]32)C1
O=C(c1ccco1)N1CCC[C@@]2(CCN(c3ccccc3)C2)C1
CN(c1ccccc1)c1nc(N)c([N+](=O)[O-])c(NCc2ccco2)n1
CN1CCCC1CCO[C@@](C)(c1ccccc1)c1ccc(Cl)cc1 (stereo partly drawn)

Activity change, negative = inhibition, inactive:
COc1ccc(-c2nc3c(c4c2C[C@H](c2ccccc2)OC4)CN(C(=O)c2cccnc2)CC3)c(C)c1 0.694% [at 12.4 µM]
C[C@H]1Cc2c(-c3ccccc3)nc3c(c2CO1)CN(S(=O)(=O)c1ccc(Cl)c2nonc12)CC3 -0.0157% [at 12.4 µM]
COC(=O)C(C(=O)OC)[C@@H]1CCCC(=O)C1 -7.4% [at 12.4 µM]
C/C(CCN1CCCCc2nc(C)c(C)cc21)=N\O[C@@H](C)c1cn([C@@H]2COC[C@@H]2O)nn1 3.53% [at 12.4 µM]
CC(=O)OCC1OC(C#CCCCc2ccccc2)C=CC1OC(C)=O (stereo not drawn) -2.87% [at 12.4 µM] and 2.33% [at 12.4 µM]
COC(=O)C1=C(C(=O)OC)[C@@H]2N(Cc3ccccc3)c3ccccc3[C@@]23C[C@@H](C(=O)OC)N(S(=O)(=O)c2ccc(C(F)(F)F)cc2)C3=N1 0.18% [at 12.4 µM]
COC(=O)CC1c2ccccc2C(Cc2ccc(OC)cc2)=C(C)N1C(=O)OC (stereo not drawn) 1.25% [at 12.4 µM]

Source: PubChem BioAssay AID2528 (National Center for Advancing Translational Sciences (NCATS), 2010)
